Shown are actives, neighbours in structure and some others; about 4.2% of the full set was active somewhere.
GDH-TPI inh – GDH-TPI coupled enzyme inhibition counter-screen; AID 588335; GDH-TPI coupled enzyme counterscreen, NADH absorbance; inhibition, % at 4.8 µM; actives 1.2% (n = 360,000); in the data active = inhibition above about 30%;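 also: 0% = DMSO wells and 100% = wells lacking the enzyme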
BJeLR lethal – BJeLR cell viability loss | BJeLR (HRASV12) viability, CellTiter-Glo ATP luminescence, 48 h | AID 1554 | inhibition, % (concentration not given with the values) | actives 0.17% (n = 300,000); in the data active = inhibition above about 50%
FBA Mtb inh – inhibitors of M. tuberculosis fructose-bisphosphate aldolase; P9WQA3; purified M. tuberculosis FBA, fluorescence read-out; inhibition, % at 1 µM; actives 2.3% (n = 360,000); AID 588726; in the data active = inhibition above about 27%;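 also: 0% = vehicle and 100% = reference inhibitor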
Target sequence (P9WQA3 whole entry, looked up): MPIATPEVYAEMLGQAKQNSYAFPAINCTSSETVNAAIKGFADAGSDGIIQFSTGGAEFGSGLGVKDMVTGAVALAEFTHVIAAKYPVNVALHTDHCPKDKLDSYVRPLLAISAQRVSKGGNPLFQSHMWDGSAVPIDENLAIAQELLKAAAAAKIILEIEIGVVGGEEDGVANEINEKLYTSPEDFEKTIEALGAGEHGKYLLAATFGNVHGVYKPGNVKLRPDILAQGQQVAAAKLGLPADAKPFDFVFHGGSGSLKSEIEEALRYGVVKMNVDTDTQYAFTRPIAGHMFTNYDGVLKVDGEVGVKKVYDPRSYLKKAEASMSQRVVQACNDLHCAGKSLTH
RecA intein inh – Mtb RecA intein splicing inhibition. cell-free RecA intein splicing, fluorescence. inhibition, % (test concentration not listed). actives 0.75% (n = 290,000). AID 2221; in the data active = inhibition above about 30%;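 also: 0% = vehicle wells and 100% = reference inhibitor control wells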
PrPC TRFRET – reduces human prion protein on the cell surface | AID 720596 | inhibition, % at 13.8 µM | actives 0.43% (n = 370,000) | P04156 | cell surface PrPC, TR-FRET read-out; in the data active = inhibition above about 24%; also: 0% = median of the test wells and 100% = reference compound wells
* marks the source's active call; other numbers are inactive results; . = not tested or not shown; + = active, no number.

SMILES | GDH-TPI inh | BJeLR lethal | FBA Mtb inh | RecA intein inh | PrPC TRFRET
CCC(C)NC(=O)c1c(N)n(CC2CCCO2)c2nc3ccccc3nc12 (centres undefined) | 1 | -8 | 87* | -79 | -3
O=C1NC(=O)c2cc(NC(=O)c3cccc4ccccc34)ccc21 | -4 | 8 | 10 | -3 | -1
Cc1cccc(C2=NN(c3ccc(Br)cc3)[C@@H](C(=O)N3CCOC3=O)[C@@H]2c2ccc(Cl)cc2)c1 | 1 | . | 70* | . | .
Oc1ccc(/C=N/Nc2ncnc3nc[nH]c23)cc1 | 74* | 15 | -1 | -5 | 2
COc1ccc(-n2c(SCC(=O)N/N=C(/C)c3cccc(O)c3)nc3ccccc3c2=O)cc1 | . | . | . | . | 0
Cc1ccc(S(=O)(=O)c2c(N)n(NC(=O)C3CC3)c3nc4ccccc4nc23)cc1 | 23 | 11 | 181* | -45 | -6
Cc1cc(=S)[nH]c(=S)[nH]1 | 35* | -13 | -1 | -3 | 3
CCOCCCn1c(=NC(=O)c2ccc(OC)c(OC)c2)c(C#N)cc2c(=O)n3cccc(C)c3nc21 | . | 1 | . | -17 | .
CN1CCc2c(sc3nc(SCC(N)=O)n(-c4ccc(Cl)cc4)c(=O)c23)C1 | 32* | -2 | 10 | 15 | -10
Cc1cc(=O)oc2c(C)c(OC(C)C(=O)N3CC[C@@]4(O)CCCC[C@H]4C3)ccc12 (some centres undefined) | 18 | -5 | 24 | 3 | 2
COC(=O)C1CN(Cc2cn(Cc3ccc(F)cc3)nn2)CCS(=O)(=O)N1Cc1ccc(C)cc1 (centres undefined) | . | . | . | . | -6
C[C@H]1C2CC(OC(=O)NCc3ccccc3)C(C2)[C@H]2CCCCN21 (some centres undefined) | . | . | . | . | -3
Cc1cc(C)cc(S(=O)(=O)N2CCN(c3nc(-c4cccs4)nc4ccccc34)CC2)c1 | . | . | . | . | -7
Cc1c(/C=N/Nc2ccc(C(=O)O)cc2)c2ccccc2n1C | 41* | 3 | 4 | -6 | -3
CCOC(=O)CNC(=O)CSc1nc2ccccc2c(=O)n1-c1ccc(Cl)cc1 | . | . | . | . | -3
CNc1cnc(-c2ccc(C(=O)N3CCOCC3)cc2)cn1 | 16 | . | + | . | -1
CCOc1ccccc1-c1cnc(NC)cn1 | 19 | . | + | . | 10
CN(C)c1ccc(/C=N/NC(=O)c2cc(-c3ccc4c(c3)OCO4)n[nH]2)cc1 | 36* | 26 | 3 | 4 | -3
COc1cc(/C=C(\C#N)C(N)=O)ccc1OS(=O)(=O)c1ccc(C)cc1 | 13 | 7 | -1 | 11 | -2
O=C1SC(Cc2ccccc2)C(=O)N1c1ccccc1 (centres undefined) | -1 | 89* | 0 | 2 | 8
O=C(/C=C/c1cccc([N+](=O)[O-])c1)c1ccc([N+](=O)[O-])o1 | 41* | -25 | 4 | 6 | -11
CNc1nc(N)c([N+](=O)[O-])c(Nc2ccccc2OC)n1 | 32* | -5 | 6 | -1 | -14
Cc1ccc(/C=C2\SC(N3CCCCC3)=NC2=O)cc1 | 32* | -3 | 2 | 0 | -15
c1coc(-c2nc3nc4ccccc4nc3n2CC2CCCO2)c1 (centres undefined) | 22 | -15 | + | -57 | -18
Cc1ccc(OCc2nn3c(C4CCCCC4)nnc3s2)cc1 | . | . | . | . | 0
SMILES | GDH-TPI inh | BJeLR lethal | FBA Mtb inh | RecA intein inh | PrPC TRFRET
CC(C)=CCN1CCN(Cc2cccc3nccnc23)CC1CCO (centres undefined) | 31* | 12 | -2 | -1 | -9
O=C1CCC[C@H]2C[C@H](NCc3ccc(Cl)c(C(F)(F)F)c3)CC[C@]23CCCN13 | . | . | . | . | -2
N#Cc1c(NC(=O)/C=C/c2ccco2)sc2c1CCCC2 | 15 | 56* | -1 | 1 | 4
Cc1ccc(C)c(N2CCN(S(=O)(=O)c3c(C)noc3/C=C/N(C)C)CC2)c1 | 36* | 3 | -5 | 3 | 7
O=C(NC1CCCC1)c1cc(=O)[nH]c2ccccc12 | 43* | 5 | 3 | -1 | -1
CN1c2ccc(C#CC3CC3)cc2[C@@H]2[C@@H](CCN2C(=O)C2CCOCC2)[C@H]1CO | . | . | . | . | -3
COc1ccc(N(C(=O)COc2cccc(C)c2)S(=O)(=O)c2ccc(C)cc2)cc1 | -8 | -7 | 2 | 52* | 10
Cc1ccc(-c2cc(C(F)(F)F)c(C#N)c(=O)[nH]2)cc1 | 17 | -12 | 139* | -25 | -2
O=c1[nH]nc(Sc2ncnc3sccc23)n1CCc1ccccc1 | -4 | -7 | 0 | 31* | -5
COc1cc2oc3ccccc3c(=O)c2cc1OC | 22 | -1 | + | -2 | .
C[C@@H]1CCN(C2CC2)S(=O)(=O)c2ccc(N3CCC[C@H]3CO)cc2O1 | . | . | . | . | -3
CC#CC(=O)N[C@H]1CC[C@@]23CCCN2C(=O)CCC[C@H]3[C@H]1C | . | . | . | . | -8
O=C(CN1C(=O)CCSc2ccccc21)Nc1ccc(F)cc1F | . | . | . | . | -3
COc1ccc(CN2CCC(CNC(=O)Nc3ccc(Cl)cc3)CC2)cc1 | . | . | . | . | -10
Cc1csc(NC(=O)c2cc(=O)[nH]c3ccc(S(=O)(=O)N4CCOCC4)cc23)n1 | 6 | 2 | 46* | -115 | -11
COCC(=O)N/N=C(\C)CC(=O)Nc1ccccc1C(N)=O | 8 | -9 | 55* | -2 | 6
CCC(=O)Nc1cccc(-c2cnc3ccccc3n2)c1 | 31* | -7 | -1 | -1 | -17
N#Cc1cc2ccncc2c2ccccc12 | 2 | . | 6 | . | -4
COc1ccc(-c2c(-c3cc(OC)cc(OC)c3)n(C)c3ccc(-c4ccc(OC)c(F)c4)cc23)cc1 | 9 | . | 5 | . | 4
CN(C)c1ccc(-c2cccc3nccn23)cc1 | 20 | . | + | . | 1
Cc1ccccc1-n1nnnc1Sc1nnnn1-c1ccccc1 | 8 | . | 1 | . | 2
Oc1c(Cl)cc(Cl)cc1Sc1cc(Cl)cc(Cl)c1O | . | 6 | . | 73* | .
CN(C)CCOc1ccc2c(c1)C(=O)C(=Cc1ncc([N+](=O)[O-])n1C)C2 | 32* | . | 3 | . | 5
CC(C)CC1NC(C(=O)O)Cc2c1[nH]c1ccccc21 (centres undefined) | 12 | -3 | 24 | -6 | 3
COc1ccc(CC(=O)N/N=C/C=C/c2ccc3c(c2)OCO3)cc1OC | 35* | -7 | 1 | -4 | -14
SMILES | GDH-TPI inh | BJeLR lethal | FBA Mtb inh | RecA intein inh | PrPC TRFRET
O=C(c1ccc(O)c(Br)c1)c1cc(Br)ccc1O | 35* | . | -5 | . | -6
CCc1ccc(/C=C/C(=O)C2C(=O)c3ccccc3C2=O)cc1 | 39* | -3 | -1 | 33* | 1
CCOP(=O)(c1ccccc1)c1nc(-c2ccccc2Cl)oc1N1CCCCC1 (centres undefined) | 16 | 5 | 7 | 24 | -1
CCCC(=O)OC12CCCN(C1)/C(=C/c1cccc(OC)c1)C2 (centres undefined) | . | . | . | . | 5
CC(C)COc1nc2ccccc2nc1N1CCN(C)CC1 | 6 | -4 | 0 | -2 | -13
COC(=O)c1ccc(C(=O)OC)c(NC(=O)Oc2ccccc2)c1 | 5 | 4 | 155* | -90 | -4
